In PubChem BioAssay AID2314 (National Center for Advancing Translational Sciences (NCATS), 2010):
Screen size: about 300,000 compounds; about 37,000 (12%) were called active. For the sample, actives were picked, then their nearest neighbours and some compounds at random. Values without a mark were called inactive. No stated cut-off is given here; in the data, active means max response mostly above about 13% (no sharp cut-off); inactive means mostly below about 14%.

Test: Cycloheximide Counterscreen for Small Molecule Inhibitors of Shiga Toxin; further: read at 38.3 µM for the half of the compounds with a filed dose; 0% is about no effect
Settings: cell reporter, cycloheximide protein synthesis inhibition counterscreen; hits give high values

| Compound | max response |
| --- | --- |
| COc1ccccc1C(=O)Nc1ccnn1C1CCN(C(=O)C(C)(C)C)CC1 | 2.22% |
| CCc1ccc2oc(=O)cc(CN3CCCCC3C)c2c1 (configuration not stated) | 10.3% |
| COc1ccc(CNC(=O)C(c2ccc(O)cc2)N(Cc2ccco2)C(=O)c2snc(C(N)=O)c2N)cc1 (configuration not stated) | 2.14% |
| COc1ccc(C(=O)Nc2ccc(C3(C#N)CCCC3)cc2)cc1OC | 20.7% (active) |
| COc1ccc2ccccc2c1CNCc1ccccn1 | 20.7% (active) |
| CC(C)C[C@H](NC(=O)N1CC(=O)Nc2ccccc21)C(=O)N[C@H](Cc1ccccc1)C(=O)O | -1.39% |
| COc1ccccc1-n1c(=S)[nH]c2c(sc(=S)n2-c2ccc(C)cc2C)c1=O | 5.32% |
| Cc1nc(N=C(N)N)nc2c(C)cccc12 | 3.71% |
| CC(=O)N(C)c1ccc(NC(=O)C(F)(F)F)cc1 | -1.33% |
| CCN(C(=O)COC(=O)c1ccc(COc2ccc3c(C)cc(=O)oc3c2)cc1)C1CCS(=O)(=O)C1 (configuration not stated) | 21.1% (active) |
| Cc1cc(SCc2c(F)cccc2Cl)nc(=O)[nH]1 | 6.03% |
| O=C(CCC1CCCN(C(=O)c2ccc(F)c(F)c2)C1)N1CCN(c2ccccn2)CC1 (configuration not stated) | -2.81% |
| CN(C)c1nc(-c2cccnc2)nc(-c2ccc(Cl)cc2)c1C#N | -4.98% |
| CCN(c1ccc(NC(=O)COC(=O)CCc2nc3ccccc3n2-c2ccccc2)cc1)C(C)C | 6.5% |
| CSc1ccccc1OCc1cc(C(=O)N(C)CCc2c(C)n[nH]c2C)no1 | 15.1% |
| CC(=O)Nc1ccc(CC#N)cc1 | -2.61% |
| COc1ccc(C(=O)Nc2nncs2)c(OC)c1 | 34.6% (active) |
| CCOc1ccccc1N1CCN(C(=O)c2ccc3[nH]c(C)c(C)c3c2)CC1 | -2.02% |
| CC(=O)NC1CCN(CC(=O)Nc2nccs2)CC1 | 4.21% |
| Cc1ccc(C)c(S(=O)(=O)N2CCN(C(=O)Nc3ccccc3)CC2)c1 | -1.4% |
| CCC(C)(C)NC(=O)CN(C(=O)CCC(=O)Nc1nccs1)c1ccc2c(c1)OCO2 | -3.66% |
| COCc1nnc(NC(=O)CS(=O)(=O)Cc2ccccc2)s1 | 5.49% |
| CCN1/C(=C/c2ccc3ccc(C)cc3[n+]2CC)Sc2ccccc21 | 11.9% (active) |
| O=C(Nc1ccccc1Cl)NC1(C(=O)N2CCOCC2)CCCCC1 | -1.76% |
| C/C(=N\NC(=O)C1(C)CC1(Br)Br)c1ccc(C)cc1C (configuration not stated) | 12.6% |
| O=C(O)C(c1ccccc1)N1C(=O)/C(=C\c2ccc(-c3cccc(Cl)c3)o2)SC1=S (configuration not stated) | 0.131% |
| Cn1nc([N+](=O)[O-])nc1Sc1ccc(C(C)(C)C)cc1 | -3.02% |
